The source of these data is PubChem BioAssay.

The nature of experiment [1]: inhibitors of TNFa-induced NFkB p65 translocation, primary screen, imaging, HUVEC, MLSMR starter and 10KST1 sets (AID 438;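 active means inhibition above 20% together with a positive visual image hit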;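 further: compound added about 3h40 before a 20 min TNFalpha stimulation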;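 on inhibition: signal is the nuclear over cytoplasmic p65 intensity ratio per well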). The following applies: HUVEC TNFa-induced p65 nuclear translocation; cell count: measured here: nuclei count (cytotoxicity indicator), at 2.08 µM; inhibition: at 2 µM, stronger effect = higher value, 0% TNFa-plus-vehicle, 100% no-TNFa wells.
Experiment [2] is described as follows: reduction of polyQ htt aggregates in cells – imaging, exon1htt(103Q)mCFP cells, high-content imaging, primary screen (AID 483;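 active means visual image review flags a hit and inhibition of aggregation exceeds 20%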;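 further: compound exposure lasted 3 days before fixation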;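 on nuclei count: percent of the per-plate median nuclei count of sample wells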). The settings on record: exon1htt(103Q)mCFP cell line, aggregate imaging, at 2 µM; inhibition of aggregation: stronger effect = higher value; nuclei count: measured here: cell count, toxicity.
Experiment [3] is described as follows: endothelial E-selectin expression blockers – imaging, HUVEC, immunofluorescence, MLSMR starter and 10KST1 sets, primary screen (AID 487;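 active means visually confirmed hit in the image check and inhibition above 20%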;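 on inhibition: signal is fraction of cell area covered by stained E-selectin grains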;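 on nuclei count: 100% = median nuclei count of all wells on the same plate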). The following applies: HUVEC TNFalpha-induced E-selectin immunofluorescence imaging, at 2 µM; inhibition: stronger effect = higher value; nuclei count: measured here: cell number, toxicity.
Experiment [4] addresses Voltage-gated potassium channel subunit beta-2 (Rattus norvegicus) (UniProt P62483). The experiment can be described thus: inhibitors of rat Kvbeta2 reductase activity – biochemical, NADPH fluorescence, primary screen (AID 622;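 active means fluorescence slope higher than the sample average by over 3 SD, cut at about -0.22 in these data, passing the limit was not always enough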;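 further: slope of raw intensity against log time taken from 70 to 1610 s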). The following applies: recombinant KvBeta, 4-cyanobenzaldehyde reduction, at 10 µM, stronger effect = higher value.
For experiment [5] the target is unchanged. In words: enhancers of rat Kvbeta2 NADPH turnover – biochemical, NADPH fluorescence, primary screen (AID 623;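 active means NADPH fluorescence slope more negative than the mean of all samples by about 3 SD, 99.7% confidence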;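 further: fluorescence intensity change per second fitted from 20 to 320 s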). The settings on record: Recombinant KvBeta, NADPH fluorescence decrease slope, 10 min; at 10 µM; stronger effect = lower value.
In experiment [6] the target is Alpha-2C adrenergic receptor (Homo sapiens) (UniProt P18825). The experiment can be described thus: compounds altering alpha2C-coupled GIRK flux – cell-based, HEK293 alpha2C/GIRK1/2, thallium flux, primary screen (AID 624;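 active means fluorescence slope after compound addition differing from the mean of all screened samples at 99.7% confidence, in either direction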;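 further: slope of fluorescence ratio to pre-addition baseline per second over 15 to 24 s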). The following applies: thallium flux BTC fluorescence, at 10 µM, actives lie on both sides.
Experiment [7] in a line: blockers of RIG-like receptor reporter activation – cell-based, Sendai virus stimulus, luciferase, 10K MLSCN set, TLR/RLR signaling modifier project, primary screen (AID 602276;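 active means inhibition at or above 50% at 10 µM; inactive means inhibition below 50%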;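 further: firefly luciferase from ISG56 promoter only with Renilla not read in this screen; 0% = Sendai virus plus DMSO and 100% = medium plus DMSO without virus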). The following applies: HEK293 RL24 IRF3 luciferase reporter, at 10 µM, stronger effect = higher value.
Experiment [8] can be described thus: TLR3 IRF3 reporter activation blockers – cell-based, poly I:C stimulus, luciferase, 10K MLSCN set, primary screen (AID 602277). The settings on record: HEK293-TLR3 RL24 IRF3 luciferase reporter, at 10 µM, stronger effect = higher value. A general note: In a reporter assay the amount or activity of a reporter protein is the signal.

By inhibition is commonly meant the change of the read-out against control, counted positive when it falls.

Active and inactive are the calls of the source.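 How the source made its calls, unless noted: active means inhibition of the reporter signal at or above 50%; inactive means inhibition below 50%.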 Where a SMILES comes first, the peptide text is derived from it. The star is where a group is joined. Boc = CC(C)(C)OC(=O)*

Alpha-2C adrenergic receptor (Homo sapiens), sequence (P18825 whole entry, looked up): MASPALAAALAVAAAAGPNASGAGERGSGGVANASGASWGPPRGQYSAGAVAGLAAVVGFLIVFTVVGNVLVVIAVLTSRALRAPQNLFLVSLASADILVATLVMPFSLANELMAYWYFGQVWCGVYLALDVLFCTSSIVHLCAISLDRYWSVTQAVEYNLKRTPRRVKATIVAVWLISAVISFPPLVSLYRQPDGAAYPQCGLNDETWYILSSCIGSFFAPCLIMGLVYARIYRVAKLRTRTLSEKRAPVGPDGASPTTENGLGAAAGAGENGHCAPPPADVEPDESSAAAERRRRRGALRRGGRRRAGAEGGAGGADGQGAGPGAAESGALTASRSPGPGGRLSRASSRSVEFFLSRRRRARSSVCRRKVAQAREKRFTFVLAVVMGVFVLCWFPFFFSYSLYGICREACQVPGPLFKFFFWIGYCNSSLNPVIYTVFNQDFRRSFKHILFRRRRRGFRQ
Voltage-gated potassium channel subunit beta-2 (Rattus norvegicus), sequence (P62483 whole entry, looked up): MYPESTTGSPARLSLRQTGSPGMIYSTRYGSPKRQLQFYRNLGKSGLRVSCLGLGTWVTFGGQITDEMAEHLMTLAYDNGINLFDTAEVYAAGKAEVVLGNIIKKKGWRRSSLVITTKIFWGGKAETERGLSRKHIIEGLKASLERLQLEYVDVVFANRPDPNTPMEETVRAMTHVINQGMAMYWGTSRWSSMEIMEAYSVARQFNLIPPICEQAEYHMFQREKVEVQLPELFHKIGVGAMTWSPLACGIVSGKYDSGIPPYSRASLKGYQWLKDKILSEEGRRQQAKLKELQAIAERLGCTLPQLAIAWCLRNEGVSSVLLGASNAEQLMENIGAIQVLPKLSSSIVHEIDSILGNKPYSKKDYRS

With `CC(C)C(NC(=O)c1ccco1)C(=O)NCC(c1ccco1)N1CCCCC1` (centres undefined), in experiment [1], the cell count is 379. The inhibition in experiment [1] is -22% (inactive); in experiment [3], 0% (inactive); in experiment [7] it was 3.26% (inactive); in experiment [8] it was 14.7% (inactive). Moreover, the inhibition of aggregation in experiment [2] is 6.7% (inactive). Besides, the nuclei count in experiment [2] was determined as 99%; in experiment [3], 97.7%. Besides, the fluorescence slope in experiment [4] was -0.588 (inactive). For the same compound, in experiment [5], the NADPH fluorescence slope was -2.6e-05 (inactive). Besides, the slope in experiment [6] was 0.00507 (inactive).

Consider `COCCOC(=O)c1[nH]c2c(c1C)C(=O)CC(c1ccco1)C2` (centres undefined), for which, in experiment [1], the cell count was determined as 930. Moreover, the inhibition in experiment [1] is 12.1% (inactive); in experiment [3], -169% (inactive); in experiment [7], 14.2% (inactive); in experiment [8], 77.7% (active). In addition, the inhibition of aggregation in experiment [2] is -345% (inactive). The nuclei count in experiment [2] turned out to be 2.7%; in experiment [3] it was 95.8%. For the same compound, in experiment [4], the fluorescence slope is -0.568 (inactive). In experiment [5], the NADPH fluorescence slope is -6.8e-06 (inactive). Also, in experiment [6], the slope is 0.00646 (inactive).

`CCCc1nnc(NC(=O)NCCN2C(=O)C3C4C=CC(C4)C3C2=O)s1` (centres undefined): the cell count in experiment [1] turned out to be 700. In addition, the inhibition in experiment [1] was -10.4% (inactive); in experiment [3], -78.4% (inactive); in experiment [7], -17.6% (inactive); in experiment [8], -19.1% (inactive). Besides, in experiment [2], the inhibition of aggregation is -8.7% (inactive). Further, the nuclei count in experiment [2] came to 76%; in experiment [3], 125%. Moreover, the fluorescence slope in experiment [4] is -0.602 (inactive). For the same compound, the NADPH fluorescence slope in experiment [5] was 1.8e-06 (inactive). For the same compound, in experiment [6], the slope was 0.00718 (inactive).

`Cc1noc(C)c1CSc1ccccc1C(=O)N1CCN(c2ccccc2)CC1`: in experiment [1], the cell count was 427. Also, the inhibition is -1.2% (inactive) in experiment [1], 14.6% (inactive) in experiment [3], 1.46% (inactive) in experiment [7] and 7.95% (inactive) in experiment [8]. For the same compound, the inhibition of aggregation in experiment [2] is -3.3% (inactive). The nuclei count in experiment [2] stood at 95.9%; in experiment [3], 105%. Also, the fluorescence slope in experiment [4] was -0.482 (inactive). Besides, the NADPH fluorescence slope in experiment [5] was 1.7e-05 (inactive). In addition, the slope in experiment [6] was 0.00481 (inactive).

Regarding `c1ccc(-n2ncc3c(NCc4cccs4)ncnc32)cc1`, the cell count in experiment [1] was 338. Moreover, the inhibition in experiment [1] is -5.7% (inactive); in experiment [3] it was -3.7% (inactive); in experiment [7], -19.7% (inactive); in experiment [8], -78.7% (inactive). Besides, in experiment [2], the inhibition of aggregation was -6% (inactive). For the same compound, the nuclei count was determined as 94.4% in experiment [2] and 118% in experiment [3]. In addition, the fluorescence slope in experiment [4] is -0.415 (inactive). In addition, the NADPH fluorescence slope in experiment [5] was -4.2e-05 (inactive). For the same compound, the slope in experiment [6] was 0.00561 (inactive).

Regarding `Cc1ccc2cc(C(c3nnnn3CC3CCCO3)N3CCCC4(CCCCC4)C3)c(=O)[nH]c2c1` (centres undefined), the cell count in experiment [1] stood at 715. Further, the inhibition in experiment [1] was 0.8% (inactive); in experiment [3], -34% (inactive); in experiment [7], 10.5% (inactive); in experiment [8], 16.9% (inactive). Further, in experiment [2], the inhibition of aggregation was 23.8% (inactive). For the same compound, the values for the nuclei count in experiment [2] and in experiment [3] were 106% and 112%, respectively. Further, in experiment [4], the fluorescence slope is -0.618 (inactive). The NADPH fluorescence slope in experiment [5] was -3.7e-05 (inactive). For the same compound, the slope in experiment [6] was 0.00614 (inactive).

For `Oc1c(C(c2ccccc2)N2CCc3ccccc3C2)sc2ncnn12` (centres undefined), in experiment [1], the cell count amounted to 651. Moreover, the inhibition in experiment [1] was 1.3% (inactive); in experiment [3], -25.4% (inactive); in experiment [7], 12.6% (inactive); in experiment [8] it was 30.7% (inactive). In addition, the inhibition of aggregation in experiment [2] was -23.6% (inactive). Moreover, the nuclei count in experiment [2] amounted to 111%; in experiment [3], 117%. Also, the fluorescence slope in experiment [4] is -0.618 (inactive). Moreover, the NADPH fluorescence slope in experiment [5] was -3.4e-05 (inactive). Also, in experiment [6], the slope is 0.00688 (inactive).

Consider `CSCCC(NC(=O)OC(C)(C)C)C(=O)NC(CC(C)C)C(N)=O` (stereo not drawn) (Boc-Met-Leu-NH2; configuration not given here), for which the cell count in experiment [1] worked out at 396. The inhibition in experiment [1] was -2.1% (inactive); in experiment [3], 7.9% (inactive); in experiment [7] it was 5.67% (inactive); in experiment [8], 22% (inactive). Further, the inhibition of aggregation in experiment [2] was -0.6% (inactive). The nuclei count amounted to 114% in experiment [2] and 101% in experiment [3]. Besides, in experiment [4], the fluorescence slope was -0.577 (inactive). In addition, the NADPH fluorescence slope in experiment [5] was 3.1e-05 (inactive). In experiment [6], the slope is 0.00653 (inactive).

For the compound `COC(=O)c1c(N)sc(C(=O)N2CCOCC2)c1C`, the cell count in experiment [1] is 261. In addition, the inhibition in experiment [1] was -5.1% (inactive); in experiment [3], 60.2% (inactive); in experiment [7], -4.15% (inactive); in experiment [8], -5.07% (inactive). The inhibition of aggregation in experiment [2] was 3% (inactive). Also, the values for the nuclei count in experiment [2] and in experiment [3] were 82.3% and 32.3%, respectively. In experiment [4], the fluorescence slope is -0.439 (inactive). The NADPH fluorescence slope in experiment [5] was -5.8e-06 (inactive). Besides, the slope in experiment [6] was 0.00581 (inactive).

On to `CCOC(=O)N1CCN(C(=O)CSc2ncnc3ccccc23)CC1`, for which, in experiment [1], the cell count is 747. Moreover, the inhibition in experiment [1] is -1.6% (inactive); in experiment [3] it was -10.3% (inactive); in experiment [7], 1.11% (inactive); in experiment [8], -8.53% (inactive). The inhibition of aggregation in experiment [2] is -8.8% (inactive). For the same compound, the figures for the nuclei count in experiment [2] and in experiment [3] were 120% and 115%, respectively. Also, in experiment [4], the fluorescence slope is -0.525 (inactive). Besides, the NADPH fluorescence slope in experiment [5] is -2.4e-05 (inactive). Also, the slope in experiment [6] was 0.00632 (inactive).

For the compound `CNC(=O)CSc1nnc(-c2ccc(S(=O)(=O)N3CCCC3)cc2)n1-c1cccc(C)c1C`, the cell count in experiment [1] amounted to 643. Moreover, the inhibition in experiment [1] is -2.4% (inactive); in experiment [3], -87.7% (inactive); in experiment [7], 12.2% (inactive); in experiment [8], 33.2% (inactive). In experiment [2], the inhibition of aggregation was -15.2% (inactive). Further, the nuclei count in experiment [2] was 108%; in experiment [3], 106%. In experiment [4], the fluorescence slope is -0.458 (inactive). The NADPH fluorescence slope in experiment [5] was -4.2e-05 (inactive). For the same compound, the slope in experiment [6] is 0.00667 (inactive).

For `CC1(C)NC(=O)N(CCOc2cccc(Cl)c2Cl)C1=O`, the cell count in experiment [1] was determined as 411. Also, the inhibition in experiment [1] is -1.1% (inactive); in experiment [3] it was -35.1% (inactive); in experiment [7], 16.8% (inactive); in experiment [8], 18.5% (inactive). The inhibition of aggregation in experiment [2] is 1.3% (inactive). In addition, the nuclei count in experiment [2] came to 98%; in experiment [3], 92.1%. In addition, the fluorescence slope in experiment [4] was -0.338 (inactive). In addition, the NADPH fluorescence slope in experiment [5] is -6.5e-06 (inactive). The slope in experiment [6] was 0.00521 (inactive).

Consider `O=C(c1ccccc1Br)N1CCN(c2ccccc2)CC1`, for which the cell count in experiment [1] turned out to be 619. Moreover, the inhibition is 1.2% (inactive) in experiment [1], -38.7% (inactive) in experiment [3], 9.32% (inactive) in experiment [7] and 14.8% (inactive) in experiment [8]. Further, the inhibition of aggregation in experiment [2] was -1.6% (inactive). Besides, the values for the nuclei count in experiment [2] and in experiment [3] were 100% and 123%, respectively. The fluorescence slope in experiment [4] was -0.488 (inactive). Further, the NADPH fluorescence slope in experiment [5] was -0.000203 (inactive). Moreover, the slope in experiment [6] is 0.00488 (inactive).

`CCN(CC)CCCNc1oc(-c2cccc(Cl)c2)nc1C#N`: the cell count in experiment [1] turned out to be 729. Besides, the inhibition in experiment [1] is -11.9% (inactive); in experiment [3] it was -37.9% (inactive); in experiment [7], 8.46% (inactive); in experiment [8], 27.9% (inactive). Moreover, the inhibition of aggregation in experiment [2] was -13.5% (inactive). Also, the values for the nuclei count in experiment [2] and in experiment [3] were 98.2% and 112%, respectively. Further, in experiment [4], the fluorescence slope is -0.0368 (active). Besides, the NADPH fluorescence slope in experiment [5] was -1.1e-05 (inactive). Also, in experiment [6], the slope is 0.00338 (inactive).
